Test results: PubChem BioAssay (Tox21)
Records with an inconclusive call do not appear. Unmarked numbers belong to inactive results. The source made the active and inactive calls. Calls follow the shape of the dose curve; as a rule, active = well fitted inhibition curve with a large enough effect in the repeat runs; inconclusive = weak or mixed curves, or effect the other way; inactive = no such curve, though single readings can be large or run the other way.

Each molecule was assayed against Androgen receptor (Homo sapiens) (UniProt P10275) (assay: qHTS assay to identify small molecule antagonists of the androgen receptor (AR) signaling pathway using the MDA cell line (AID 743042; also: nearly all actives have a fitted effect of over 55% in size)). Conditions: MDA-kb2 AR-luc, MMTV luciferase, R1881 antagonist, 16 h; series mostly up to 70.3 µM.
Sequence of Androgen receptor (Homo sapiens) (P10275 whole entry, looked up): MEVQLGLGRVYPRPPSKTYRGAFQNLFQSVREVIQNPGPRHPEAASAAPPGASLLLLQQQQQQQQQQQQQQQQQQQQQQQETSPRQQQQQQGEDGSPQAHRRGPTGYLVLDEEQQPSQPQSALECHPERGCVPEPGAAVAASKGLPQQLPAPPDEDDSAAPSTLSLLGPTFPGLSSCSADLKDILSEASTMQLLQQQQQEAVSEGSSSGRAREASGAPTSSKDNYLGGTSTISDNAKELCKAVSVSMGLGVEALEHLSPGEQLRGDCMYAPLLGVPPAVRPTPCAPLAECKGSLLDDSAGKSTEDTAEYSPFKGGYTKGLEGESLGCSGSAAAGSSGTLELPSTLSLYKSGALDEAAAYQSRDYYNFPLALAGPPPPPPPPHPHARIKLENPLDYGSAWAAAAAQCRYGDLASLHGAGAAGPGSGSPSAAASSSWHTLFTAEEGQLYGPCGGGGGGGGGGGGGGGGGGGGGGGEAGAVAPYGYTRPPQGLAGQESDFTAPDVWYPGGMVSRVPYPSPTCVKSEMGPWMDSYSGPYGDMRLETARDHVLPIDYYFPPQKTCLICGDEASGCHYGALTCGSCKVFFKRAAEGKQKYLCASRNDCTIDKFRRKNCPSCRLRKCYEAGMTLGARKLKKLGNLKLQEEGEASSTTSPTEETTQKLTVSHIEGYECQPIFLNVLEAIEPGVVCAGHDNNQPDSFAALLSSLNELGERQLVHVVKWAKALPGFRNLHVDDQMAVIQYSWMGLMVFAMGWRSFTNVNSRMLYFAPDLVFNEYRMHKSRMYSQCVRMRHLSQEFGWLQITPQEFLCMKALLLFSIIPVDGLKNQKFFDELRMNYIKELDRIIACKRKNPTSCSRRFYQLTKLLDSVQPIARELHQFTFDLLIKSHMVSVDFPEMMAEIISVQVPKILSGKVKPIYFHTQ
Description: U.S. Tox21 Program National Center for Advancing Translational Sciences [NCATS] NIH Chemical Genomics Center [NCGC] U.S. Environmental Protection Agency [EPA] National Institutes of Environmental Health Sciences [NIEHS] National Toxicology Program [NTP] U.S. Food and Drug Administration [FDA] Tox21 Assay Overview: Androgen receptor (AR), a nuclear hormone receptor, plays a critical role in AR-dependent prostate cancer and other androgen related diseases. Endocrine disrupting chemicals (EDCs) and their interactions with steroid hormone receptors like AR may cause disruption of normal endocrine function as well as interfere with metabolic homeostasis, reproduction, developmental and behavioral functions. To identify the compounds that inhibit AR signaling, MDA-kb2 AR-luc cell line (from ATCC, deposited by Wilson et al.) was used to screen the Tox21 10K compound library. MDA-kb2 AR-luc cell line is human breast carcinoma cell line that was stably transfected with a luciferase reporter gene under control of the MMTV promoter containing response elements for both androgen receptor (AR) and glucocorticoid receptor (GR).
Tox21 Assay Protocol Summary: MDA-kb2 cells were dispensed at 3,000 cells/4 uL/well of culture medium into white wall/solid-bottom 1536-well plates using a Multidrop Combi (ThermoFisher Scientific, Waltham, MA) dispenser. After the assay plates were incubated at a 37C and 0% CO2 for 5 hr, 23 nL of compounds dissolved in DMSO, positive controls or DMSO only was transferred to the assay plate by a Pintool station (Kalypsys, San Diego, CA), followed by addition of 1 uL of agonist (R1881) in culture medium using a Bioraptr Flying Reagent Dispenser (FRD) workstation (Beckman Coulter, Indianapolis, IN, USA). The plates were incubated at a 37C and 0% CO2 for 16 h. After 15.5 h incubation, 1uL of CellTiter-Fluor reagent (Promega, Madison, WI) was added using a Bioraptr FRD to each plate for measuring cytotoxicity. The fluorescence intensity was quantified on a ViewLux plate reader (PerkinElmer, Shelton, CT) following 30 min incubation at 37C and 0% CO2. For measuring luciferase reporter gene activity, 4 uL of ONE-Glo reagent (Promega) was added to each plate using a Bioraptr FRD and luminescence was quantified on a ViewLux (PerkinElmer) plate reader after 30 min incubation at room temperature.
% is scaled to controls: 0 for no effect and ±100 for the full control effect.

| Structure (SMILES) | outcome | activity change, negative = inhibition |
| --- | --- | --- |
| CC12CCCC=C1C(=O)OC2=O (centres undefined) | inactive | – |
| CC(CN1CC(=O)NC(=O)C1)N1CC(=O)NC(=O)C1 (centres undefined) | inactive | – |
| CC(C)OC(=O)C(C(=O)OC(C)C)=C1SC=CS1 | inactive | – |
| O=C1c2ccccc2C(=O)N1CO | inactive | – |
| Cc1ccc(N)nc1 | inactive | – |
| O=C(O)CCCCCCCCCC(=O)O | inactive | – |
| Cc1ccc2cccnc2c1 | inactive | – |
| CC1(C)C(=O)C(C)(C)C1=O | inactive | – |
| O=C(c1ccccc1)c1cccc(O)c1 | inactive | – |
| CC(C)CC(O)Cc1ccccc1 (centres undefined) | inactive | – |
| N[C@H]1C(O)O[C@H](CO)[C@@H](O)[C@@H]1O (some centres undefined) | inactive | – |
| C=CCN1CCc2nc(N)sc2CC1 | inactive | – |
| CC(=O)OC1CCC(C(C)(C)C)CC1 (centres undefined) | inactive | – |
| CSC(=O)c1cccc2nnsc12 | inactive | – |
| N#Cc1ccccc1C#N | inactive | – |
| COc1cc(OC)cc(OC)c1 | inactive | – |
| C/C(Cl)=C/CCl | inactive | – |

| Structure (SMILES) | outcome | activity change, negative = inhibition |
| --- | --- | --- |
| CCc1ncc(C)[nH]1 | inactive | – |
| COCc1nnc(-c2ccc[n+]([O-])c2)n1-c1c(Cl)c(Cl)cc2[nH]c(=O)c(=O)[nH]c12 | inactive | – |
| C/C(=N\O)c1ccc(OCC(=O)N2CCCCC2)cc1 | inactive | – |
| C[C@@H](CN1CC(=O)NC(=O)C1)N1CC(=O)NC(=O)C1 | inactive | – |
| CC/C=C\CCOC(=O)c1ccccc1 | inactive | – |
| CC(C)(C)NCC(O)COc1cccc2c1CCC(=O)N2 (centres undefined) | inactive | – |
| O=C[C@@H](O)[C@H](O)[C@H](O)CO | inactive | – |
| CCCCCCCCC1CO1 (centres undefined) | inactive | – |
| C=C(C)C(=O)OCCCC | inactive | – |
| NNC(=O)OCc1ccccc1 | inactive | – |
| Nc1cc(S(=O)(=O)O)ccc1O | inactive | – |
| CCOC(=O)[C@H](CCc1ccccc1)N[C@H]1CS[C@H](c2cccs2)CN(CC(=O)O)C1=O | inactive | – |
| CN(C)c1cc(NC(=O)CNC(C)(C)C)c(O)c2c1C[C@H]1C[C@H]3[C@H](N(C)C)C(=O)C(C(N)=O)=C(O)[C@@]3(O)C(=O)C1=C2O | inactive | – |
| COC(C)(C)CC(C)=O | inactive | – |
| CC(O)C(CO)C(C)O (centres undefined) | inactive | – |
| CCCC(=O)C(CC)Sc1ccoc1C (centres undefined) | inactive | – |
| CCCCCCCCCCCCCCCCN(C)C | – | 19.6% [at 8.47 µM] |
